FBW7 activator: human FBW7 E3 ligase activation, primary screen; AID 1259310; AlphaScreen FBW7–phospho-cyclin E peptide binding, activator screen; Q969H0; 650,000 tested, 0.13% active; normalized activity (activation), % at 26.1 µM; in the data active means normalized activity above about 1.9%;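 further: purified mutant Fbw7 with reduced substrate affinity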
GPR151 activ: activators of human GPR151 | Q8TDV0 | 650,000 tested, 1% active | activation, % at 11.2 µM | PathHunter beta-arrestin GPR151 cells, luminescence; in the data active means activation above about 4.9%
Target sequence (Q8TDV0 whole entry, looked up): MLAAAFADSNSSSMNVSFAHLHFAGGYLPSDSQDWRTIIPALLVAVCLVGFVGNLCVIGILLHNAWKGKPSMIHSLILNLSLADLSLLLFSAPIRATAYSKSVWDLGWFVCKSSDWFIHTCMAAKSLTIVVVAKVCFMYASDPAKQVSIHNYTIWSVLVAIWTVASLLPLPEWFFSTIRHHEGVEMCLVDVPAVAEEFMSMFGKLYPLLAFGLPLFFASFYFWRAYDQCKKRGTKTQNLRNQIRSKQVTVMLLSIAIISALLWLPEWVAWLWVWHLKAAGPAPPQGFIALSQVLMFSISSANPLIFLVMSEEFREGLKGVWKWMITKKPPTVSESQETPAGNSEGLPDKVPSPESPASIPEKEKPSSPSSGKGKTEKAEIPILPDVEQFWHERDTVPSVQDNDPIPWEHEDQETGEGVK
MITF inh: blocks human microphthalmia-associated transcription factor; O75030; 650,000 tested, 0.91% active; inhibition, % at 2.6 µM; AlphaScreen MITF homodimerization, bead proximity signal; in the data active means inhibition above about 50%
TEAD-YAP inh: TEAD-YAP interaction inhibition | 640,000 tested, 1.4% active | inhibition, % at 9.12 µM | AID 1259422 | HEK-TIYL cells, TEAD-Gal4/YAP UAS-luciferase luminescence; in the data active means inhibition above about 32%
GPR151 conf act: human GPR151 activation, confirmation screen; activation, % at 11.2 µM; 6,700 tested, under 10 active; shares compounds with GPR151 activ; AID 1508609; GPR151 PathHunter beta-arrestin cells, luminescence, 90 min; % of EA-reagent control over plate median;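 active means mean percent activation across replicates above the confirmation screen cutoff of 4.91%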
GPR119 ag: activates human GPR119 in a GPR151 counter-screen; shares compounds with GPR151 activ; GPR119 PathHunter beta-arrestin cells, luminescence, 90 min; 0 = compound-well median, 100 = enzyme-acceptor control; activation, % at 11.2 µM; 6,700 tested, 0.3% active; AID 1508611;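 active means mean percent activation in the counterscreen above 29.09%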;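 further: counterscreen on off-target GPR119 to flag nonselective hits from the GPR151 activator screen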
Numbers stand for hits; n = inactive; x = no result given; ! = not confirmed by another sample. A selection: hits, their analogues and other compounds. The true share with any hit is near 3.5%.

SMILES	FBW7 activator	GPR151 activ	MITF inh	TEAD-YAP inh	GPR151 conf act	GPR119 ag
O=[N+]([O-])c1cccc(S(=O)(=O)NCc2ccc(F)cc2)c1	n	9.0	n	n	n	n
CCCCN(C)c1nc(N)c([N+](=O)[O-])c(N2CCOCC2)n1	n	n	n	n	x	x
COc1ccc(-c2cc(C(F)(F)F)n3nc(C(=O)Nc4cccc(C)c4Cl)c(Cl)c3n2)cc1OC	n	n	n	n	x	x
CC(=O)c1cccc(NC(=O)COc2ccccc2[N+](=O)[O-])c1	n	6.2	n	n	n	n
N=C1c2ccccc2CN1NC(=O)CCCOc1ccc(Cl)cc1Cl	n	n	n	n	x	x
C=CCSc1nc2c(c(=O)[nH]1)C(c1ccc(C)o1)C1=C(CCCC1=O)N2 (centres undefined)	n	6.3	n	n	n	n
COc1ccc(-c2nnc3sc(NC(=O)c4ccccc4C)nn23)cc1	n	n	n	n	x	x
COc1ccc(-c2nnc(NC(=O)c3ccccc3C)s2)c(OC)c1	n	5.8	n	n	n	n
CCN1CCN(C2=NS(=O)(=O)C(c3ccc(C)cc3)=C2C)CC1	n	12	n	n	n	n
COC(=O)C1CCN(C(=O)CC(C)(C)C)CC1	n	6.1	n	n	n	n
Cc1ccc(C2Nc3ccccc3NC3=C2C(=O)CC(c2cccs2)C3)o1 (centres undefined)	n	n	n	n	x	x
CCOC(=O)c1nn(CCO)c2c1CN(Cc1cccc(Cl)c1)CC2	n	10	n	n	n	n
CC(C)c1ncn(-c2ccc(Nc3nccc(-c4cccc(N5CCOCC5)c4)n3)cc2)n1	n	n	n	n	x	x
Cc1nnc(NC(=O)C2CCN(c3nc4ccccc4s3)CC2)s1	n	n	n	n	x	x
CC(NC(=O)Nc1ccc(S(N)(=O)=O)cc1)(C(F)(F)F)C(F)(F)F	n	4.9	n	n	n	n
COc1ccccc1CC(=O)Nc1cc(OC)c(OC)cc1C(=O)O	n	n	n	n	x	x
Cc1ccc(NC(=O)CSc2nc(=O)n(Cc3ccco3)c3c2CCC3)cc1F	n	6.6	n	n	n	n
FC(F)(F)c1cccc(CNc2ccnc(NCCN3CCOCC3)n2)c1	n	n	n	n	x	x
Cc1cc(Nc2ccc3c(c2)OCO3)nc(Cl)n1	n	n	n	n	x	x
O=C(CCc1ccccc1)NC(=S)Nc1ccc(S(=O)(=O)N2CCOCC2)cc1	n	n	n	n	x	x
CC1(C2CCN(Cc3ccccn3)CC2)NC(=O)N(C2Cc3ccccc3C2)C1=O (centres undefined)	n	n	n	n	x	x
COCCN1C=C(C(=O)OC)C(c2ccc(Cl)c([N+](=O)[O-])c2)C(C(=O)OC)=C1	n	n	n	n	x	x
CC1=C(NCc2ccccc2)CCC1=O	n	6.0	n	n	n	n
COc1ccc(CC(=O)Nc2ccc(-c3cn[nH]c3)cc2N2CCN(C)CC2)cc1	n	n	n	n	x	x
COc1ccc([N+](=O)[O-])cc1NC(=O)c1ccc(C)o1	n	9.7	n	n	n	n
SMILES	FBW7 activator	GPR151 activ	MITF inh	TEAD-YAP inh	GPR151 conf act	GPR119 ag
CN1CCN(c2cc(-c3ccccc3F)nc(-c3cccnc3)n2)CC1	n	n	n	n	x	x
Cc1ccc(CCNS(=O)(=O)c2ccc3c(c2)OCCN3C)cc1	n	5.4	n	n	n	n
O=C(NC1CCCCC1)c1ccc(F)c(F)c1	n	5.8	n	n	n	n
O=C1N(Cc2cccnc2)C[C@@H]2C[C@@H](c3cccn3-c3ncccn3)N3CCC[C@@]123	n	19.7	n	n	n	n
O=C(CN1C(=O)COc2ccc(S(=O)(=O)N3CCOCC3)cc21)NC1CCCC1	n	n	n	n	x	x
CC1(C)CC(=O)C2=C(C1)N(c1ccc(Br)cc1F)C(N)=C(C#N)C2c1cccs1 (centres undefined)	n	n	n	n	x	x
COc1ccc2nccnc2c1[N+](=O)[O-]	n	12.9	n	n	n	n
NC(=O)Cn1ccn(-c2cccc(Cl)c2)c(=O)c1=O	n	8.1	n	n	n	n
O=C(NCCO)c1ccn[nH]1	n	6.0	n	n	n	n
Cc1cccc2c1[nH]c1nc(N/N=C\c3ccccc3O)nnc12	n	5.0	n	n	n	n
